Source: PubChem
Only some compounds are listed: those with a hit (about 2.2% of all), similar ones and a draw of the others.
BaF3 tox – parental Ba/F3 cell viability inhibition, counter-screen for JAK2V617F inhibitor project, murine pro-B, CellTiter-Glo luminescence; inhibition, % at 5.6 µM; CellTiter-Glo ATP luminescence; 220,000 compounds, 1.1% hits;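 active = inhibition above a per-campaign cutoff, the mean inhibition of all tested compounds plus 3 SD, cut at about 27% in these data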;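 also: 0% = DMSO wells and 100% = JAK Inhibitor I control wells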
APP 5UTR inh – inhibitors of APP translation via 5'UTR reporter, primary screen, APP 5'UTR luciferase, SH-SY5Y cells; SH-SY5Y APP 5'UTR-luciferase reporter, luminescence; inhibition, % at 2 µM; 190,000 compounds, 0.82% hits;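 active = inhibition above a set limit, derived from the sample mean plus 3 SD, cut at about 45% in these data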
aSyn 5UTR inh – MLPCN primary screen, SNCA 5' untranslated region. inhibition, % (tested at 7.5 µM). 300,000 compounds, 0.82% hits. alpha-synuclein 5'UTR reporter, inhibitor activity; in the data active = inhibition above about 60%;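 also: H4 neuroglioblastoma cells stably carrying SNCA 5'UTR luciferase fusion; 0% = DMSO wells and 100% = positive control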
KLF5 inhibitor – KLF5 expression inhibitors, primary screen, DLD-1 cells, luminescence. DLD-1 KLF5 promoter-luciferase reporter. inhibition, % at 5 µM. 290,000 compounds, 0.23% hits. AID 1700, 2009;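 active = inhibition above a per-plate limit of that plate's mean compound inhibition plus 3 SD, cut at about 60% in these data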;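 also: 0% = DMSO wells and 100% = LY294002 at 200 µM; higher means less KLF5 promoter-driven luciferase light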
IEC-6 tox – cytotoxicity in IEC-6 intestinal epithelial cells, primary screen, cytotoxicity control for KLF5 inhibitor project, cell-based, luminescence; 290,000 compounds, 0.78% hits; AID 1825, 2009; inhibition, % at 5 µM; IEC-6 cytotoxicity, luminescence viability; in the data active = inhibition above about 22%;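 also: 0% = plate median of test compound wells and 100% = cytotoxic reference compound wells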
Ba/F3 V617F tox – reduced viability of JAK2V617F-dependent Ba/F3 cells, primary screen, JAK2V617F inhibitor project, cell-based, Ba/F3 EpoR-JAK2V617F, luminescence; ATP luminescence; inhibition, % at 5.6 µM; 220,000 compounds, 1.1% hits; AID 1446, 2008;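 active = inhibition above the campaign mean plus 3 SD over all tested compounds, cut at about 24% in these data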;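 also: cytokine-independent growth of Ba/F3 cells driven by EpoR plus mutant JAK2; 0% = DMSO-treated cells and 100% = JAK inhibitor I control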
An asterisk follows results filed as active; ? = inconclusive; / = no result shown.

SMILES	BaF3 tox	APP 5UTR inh	aSyn 5UTR inh	KLF5 inhibitor	IEC-6 tox	Ba/F3 V617F tox
C=C1C(=O)O[C@@H]2C[C@@H](C)[C@@H]3C=CC(=O)[C@@]3(C)[C@@H](OC(C)=O)[C@H]12	/	/	95.4*	/	/	/
O=C(NN=C1CCCC1)c1n[nH]c2c1CCCC2	1.0	92.0*	-72.6	-24.0	5.1	2.8
Cc1ccc(C(=O)Nc2cccc(C(F)(F)F)c2)cc1Nc1ncnc2nc[nH]c12	/	/	77.9*	/	/	/
O=C(Nc1ccc(F)cc1F)Nc1ccc(F)cc1F	55.7*	-45.3	-86.6	-68.5	-0.9	17.8
Cc1cccn2c(=O)c3cc(C#N)c(=N)n(CCN4CCOCC4)c3nc12	3.0	46.8*	-34.2	-28.1	-1.3	-0.5
Cn1nc(-c2ccc(N3CCCCC3)c(NC(=O)c3ccco3)c2)c2ccccc2c1=O	4.4	11.2	67.2*	-20.3	-1.4	-0.1
CC(=O)c1sc2nc(-c3cccs3)ccc2c1N	3.9	-74.3	-272.1	-27.3	-0.1	0.8
COc1ccc(C(=O)/C=C/C(=O)N(CC(=O)NC2CCCCC2)Cc2ccc(F)cc2)c(O)c1	6.2	77.8*	71.8*	16.8	-7.3	1.3
CCN1CCN(C(=O)c2ccc(-c3nc4ccccc4s3)s2)CC1	5.6	-131.3	-65.7	-104.1	1.8	3.1
CCOC(=O)c1c(C)[nH]c(C(=O)OCC(=O)Nc2cc(C)ccc2OC)c1C	0.0	-14.4	7.7	-3.6	1.2	-4.8
C=C1C(=O)C=C2CN(C(=O)c3ccccc3)[C@@](Cc3ccc(F)cc3)(C(=O)OC)[C@@H]12	91.8*	96.0*	?	-5.8	27.3*	96.8*
COc1ccc2[nH]cc(/C=C/c3cc[n+](C)cc3)c2c1	/	/	-4.5	-16.6	6.6	/
CC(=O)Nc1cc[n+](C(C)C(=O)c2ccc(Br)cc2)cc1 (configuration not stated)	37.5*	-7.7	-16.8	-3.6	1.0	39.6*
CS(=O)(=O)N(CC(=O)NC1CCCCC1)Cc1ccc(F)cc1	-0.8	-0.8	0.1	-8.2	-1.6	1.9
CC(C)(C)C(=O)Cn1ncc(Cl)c(Cl)c1=O	-2.1	50.5*	-55.7	4.5	9.8	7.2
CS(=O)(=O)c1ccc(S(=O)CC(=O)OCc2ccccc2)c([N+](=O)[O-])c1 (configuration not stated)	-5.0	48.4*	-44.8	-6.9	-6.3	42.8*
O=C(N/N=C/c1ccccc1F)c1ccccc1OCc1ccccc1	/	/	-15.2	50.9	-2.2	/
Cc1cc(C)c(S(=O)(=O)/N=C2/C=C(Sc3ncn[nH]3)C(=O)c3ccccc32)cc1C	7.1	88.8*	/	-0.9	13.6	40.6*
Cc1ccc(S(=O)(=O)Nc2cccc3ncccc23)cc1	1.7	/	21.2	-42.7	1.7	0.7
Cc1nc2ccc(NC(=O)c3ccc(Cl)c(S(=O)(=O)N(C)c4ccccc4)c3)cc2s1	0.4	-6.4	17.6	-20.6	8.6	-0.5
COc1cc(C(=O)Oc2ccc(/C=N/NC(=O)c3ccncc3)cc2)cc(OC)c1OC	/	/	7.5	-17.7	-4.2	/
CCN1CCN(c2c(Cl)cccc2NC(=O)c2ccc([N+](=O)[O-])o2)CC1	/	/	79.2*	5.3	0.5	/
CC1CCCC(C)N1CCCNC(=O)c1cc2c(s1)-c1ccccc1OC2 (configuration not stated)	/	/	69.9*	-10.9	2.1	/
Cc1ccccc1OCC(=O)Nc1ccc(N2CCN(C)CC2)c(Cl)c1	/	/	-140.5	-68.4	-2.1	/
O=C(Cc1cccc2ccccc12)Nc1ccc(-c2cc3ccccc3oc2=O)cc1	-2.6	33.9	65.1*	25.2	0.4	-3.8
SMILES	BaF3 tox	APP 5UTR inh	aSyn 5UTR inh	KLF5 inhibitor	IEC-6 tox	Ba/F3 V617F tox
Cc1[nH]c2ccc(F)cc2c1CCN(Cc1cccnc1)C(=S)Nc1cccc(F)c1	28.4*	-15.3	17.7	-13.4	4.3	31.1*
COc1ccc(C2=NC(=O)/C(=C\c3cc(OC)c(OC)c(OC)c3)O2)cc1	3.1	11.5	/	-20.7	-9.1	-1.3
O=C(COC(=O)CCN1C(=O)/C(=C\C=C\c2ccccc2)SC1=S)Nc1cc(F)ccc1F	0.8	22.3	64.2*	-23.1	-8.3	-1.4
C/C(=N\NC(=O)COc1ccccc1-c1ccccc1)c1ccccn1	5.0	62.0*	114.0*	27.6	12.4	1.4
CC(C)(C)c1ccc(OCCNCc2ccccc2)cc1	/	/	-9.0	-29.9	8.5	/
COc1ccc(C(=O)N2CCN(c3cccc(Cl)c3)CC2)cc1	3.3	-11.5	-3.6	-5.4	8.1	-1.4
Cc1nc(C)c(C(=O)Nc2cccc(F)c2)s1	/	/	-39.5	-16.4	-3.3	/
COc1cccc(CCNC(=O)CCc2nnc(Cc3cc(OC)ccc3OC)o2)c1	/	/	-32.0	-13.3	-1.1	/
COc1cccc(N/C(N)=N/c2nc(CSc3ccccn3)cc(=O)[nH]2)c1	10.3	89.3*	-30.4	0.5	-8.8	1.0
CCc1ccc(/C=C/c2c[nH]c3ccccc23)[n+](CC)c1	79.0*	-0.9	9.8	-9.0	-3.1	94.3*
C=CCN1C(=O)C(CC(=O)Nc2ccc(OCCC)cc2)N(CCCN2CCN(Cc3ccccc3)CC2)C1=S (configuration not stated)	7.2	-3.2	7.2	-0.2	8.3	4.8
COc1ccc(CC(=O)Nc2ccccc2NC(=O)Cc2ccc(OC)cc2)cc1	/	/	-3.4	-12.1	-1.8	/
Cc1ccc(C(=O)CCC(=O)Nc2cccc(C)c2)cc1	/	/	1.9	-64.5	0.3	/
COc1cnc(-c2ccccn2)nc1N(C)c1ccccc1	/	/	88.6*	-42.5	15.1	/
Cc1cccc(NC(=O)/C=C/c2ccc([N+](=O)[O-])s2)c1	-0.7	87.8*	-223.6	-9.8	7.8	3.2
COCCCNC(=S)NNC(=O)c1cc(Cl)c(O)c(Cl)c1	-1.3	/	3.9	-10.8	1.2	-5.6
O=C(Nc1ccc2c(c1)OCO2)c1cc(-c2ccc(O)cc2)on1	/	/	-158.5	-79.9	5.5	/
Cc1ccc(C(=O)NC(=S)Nc2ccc(-c3cc4ccccc4oc3=O)cc2)c(C)c1	6.6	/	88.3*	3.2	-2.4	-2.6
C/C(=N\NC(=O)c1nnn(-c2nonc2N)c1CN(C)c1ccccc1)c1ccc(O)cc1	/	/	18.3	-24.4	-9.3	/
NC(=O)NS(=O)(=O)Oc1ccccc1	/	/	-1.3	-12.5	1.3	/
Cc1cc(C)c(S(=O)(=O)NCc2ccncc2)c(C)c1	34.0*	11.7	18.3	1.4	6.4	24.3*
COc1ccc(OC)c2sc(N(CCCN(C)C)C(=O)c3ccc(S(=O)(=O)N4CCc5ccccc5C4)cc3)nc12	/	/	100.3*	/	/	/
O=C(COC(=O)c1ccco1)Nc1nnc(-c2ccccc2)o1	/	/	-5.9	/	/	/
CCCCCc1ccc(OCCC[n+]2ccccc2)c(CCCCC)c1	84.0*	/	2.6	-0.7	21.0	99.9*
